Drawing on ChEMBL document CHEMBL1961873, “Compounds: GSK PKIS; Assays: Nanosyn kinase panel” (2012), this text covers inhibition for seven compounds.

Assay [1] concerns the target T1, Aurora kinase A (Homo sapiens) (UniProt O14965).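 Also: values are mean percent inhibition.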
T1 sequence (whole entry): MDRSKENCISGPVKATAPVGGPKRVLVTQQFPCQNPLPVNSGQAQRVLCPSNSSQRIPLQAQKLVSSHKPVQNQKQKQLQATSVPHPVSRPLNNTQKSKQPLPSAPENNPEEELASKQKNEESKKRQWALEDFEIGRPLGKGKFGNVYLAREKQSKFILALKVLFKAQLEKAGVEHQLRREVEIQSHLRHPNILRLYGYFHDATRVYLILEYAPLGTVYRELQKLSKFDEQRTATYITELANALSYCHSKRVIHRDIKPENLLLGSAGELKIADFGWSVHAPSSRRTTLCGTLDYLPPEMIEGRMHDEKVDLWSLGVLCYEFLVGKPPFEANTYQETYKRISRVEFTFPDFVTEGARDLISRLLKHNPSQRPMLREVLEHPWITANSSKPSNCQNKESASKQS
The note with it: at 1 µM.

Assay [2] concerns the target Aurora kinase B (Homo sapiens) (UniProt Q96GD4). The following applies: at 0.1 µM.
Assay [3] shares this target. The following applies: at 1 µM.
Assay [4] deals with T2, Aurora kinase C (Homo sapiens) (UniProt Q9UQB9).
T2 sequence (whole entry): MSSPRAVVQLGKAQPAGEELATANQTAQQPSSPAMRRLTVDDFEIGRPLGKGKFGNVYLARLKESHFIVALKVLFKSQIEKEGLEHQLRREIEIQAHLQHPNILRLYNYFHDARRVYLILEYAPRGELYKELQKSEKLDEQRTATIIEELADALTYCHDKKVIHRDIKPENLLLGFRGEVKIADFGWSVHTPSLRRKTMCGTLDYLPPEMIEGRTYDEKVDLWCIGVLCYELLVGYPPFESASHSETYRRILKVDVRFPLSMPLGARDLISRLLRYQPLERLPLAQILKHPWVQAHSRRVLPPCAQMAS
The note with it: at 0.1 µM.

Assay [5] has as its target T2, Aurora kinase C (Homo sapiens). The following applies: at 1 µM.
The target of assay [6] is Serine/threonine-protein kinase 10 (Homo sapiens) (UniProt O94804). The following applies: at 0.1 µM.
For assay [7] the target is unchanged. The following applies: at 1 µM.
Assay [8] deals with T3, Mitogen-activated protein kinase kinase kinase kinase 2 (Homo sapiens) (UniProt Q12851).
T3 sequence (whole entry): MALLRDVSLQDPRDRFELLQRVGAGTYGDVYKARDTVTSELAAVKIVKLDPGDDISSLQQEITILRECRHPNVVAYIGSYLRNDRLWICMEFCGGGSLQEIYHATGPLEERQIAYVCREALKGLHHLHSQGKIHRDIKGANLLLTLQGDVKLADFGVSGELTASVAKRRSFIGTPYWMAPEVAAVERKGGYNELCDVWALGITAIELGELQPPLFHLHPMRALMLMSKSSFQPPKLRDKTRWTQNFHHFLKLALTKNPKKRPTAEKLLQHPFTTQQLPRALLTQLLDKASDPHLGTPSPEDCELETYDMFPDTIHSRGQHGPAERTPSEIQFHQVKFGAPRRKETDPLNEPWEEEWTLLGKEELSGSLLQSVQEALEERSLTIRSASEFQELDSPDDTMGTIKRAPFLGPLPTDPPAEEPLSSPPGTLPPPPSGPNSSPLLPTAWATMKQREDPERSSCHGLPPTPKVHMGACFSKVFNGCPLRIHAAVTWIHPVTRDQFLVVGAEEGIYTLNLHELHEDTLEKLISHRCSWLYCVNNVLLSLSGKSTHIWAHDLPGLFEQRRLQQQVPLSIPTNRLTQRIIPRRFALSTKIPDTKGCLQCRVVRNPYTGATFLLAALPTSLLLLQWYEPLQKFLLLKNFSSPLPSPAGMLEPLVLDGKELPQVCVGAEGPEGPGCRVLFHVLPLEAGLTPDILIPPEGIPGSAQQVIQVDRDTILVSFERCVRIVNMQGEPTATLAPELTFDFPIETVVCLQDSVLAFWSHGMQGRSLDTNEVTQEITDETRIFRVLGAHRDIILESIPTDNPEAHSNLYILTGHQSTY
The following applies: at 0.1 µM.

Assay [9] addresses T3, Mitogen-activated protein kinase kinase kinase kinase 2 (Homo sapiens). The following applies: at 1 µM.
The target in assay [10] is Mitogen-activated protein kinase kinase kinase kinase 4 (Homo sapiens) (UniProt O95819). The following applies: at 0.1 µM.
Assay [11] shares this target. The note with it: at 1 µM.
Assay [12] has as its target Dual specificity mitogen-activated protein kinase kinase 1 (Homo sapiens) (UniProt Q02750). The note with it: at 0.1 µM.
The target is the same in assay [13]. The note with it: at 1 µM.
The target of assay [14] is Misshapen-like kinase 1 (Homo sapiens) (UniProt Q8N4C8). The following applies: at 0.1 µM.
For assay [15] the target is unchanged. The following applies: at 1 µM.
In assay [16] the target is T4, Serine/threonine-protein kinase 4 (Homo sapiens) (UniProt Q13043).
T4 sequence (whole entry): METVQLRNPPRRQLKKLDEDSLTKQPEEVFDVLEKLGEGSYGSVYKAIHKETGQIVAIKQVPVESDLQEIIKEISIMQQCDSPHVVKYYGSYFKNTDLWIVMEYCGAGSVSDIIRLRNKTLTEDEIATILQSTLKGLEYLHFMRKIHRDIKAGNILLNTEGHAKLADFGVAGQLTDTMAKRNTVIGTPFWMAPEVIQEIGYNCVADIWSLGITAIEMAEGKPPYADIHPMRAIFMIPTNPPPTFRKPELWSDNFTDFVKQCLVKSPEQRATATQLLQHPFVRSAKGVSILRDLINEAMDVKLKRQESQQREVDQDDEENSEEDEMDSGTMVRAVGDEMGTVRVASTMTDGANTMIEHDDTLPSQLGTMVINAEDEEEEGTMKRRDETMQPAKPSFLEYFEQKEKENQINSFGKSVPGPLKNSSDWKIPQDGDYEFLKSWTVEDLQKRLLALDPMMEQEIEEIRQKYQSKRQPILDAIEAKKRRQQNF
The following applies: at 0.1 µM.

In assay [17] the target is T4, Serine/threonine-protein kinase 4 (Homo sapiens). The following applies: at 1 µM.
Assay [18] has as its target T5, Serine/threonine-protein kinase 3 (Homo sapiens) (UniProt Q13188).
T5 sequence (whole entry): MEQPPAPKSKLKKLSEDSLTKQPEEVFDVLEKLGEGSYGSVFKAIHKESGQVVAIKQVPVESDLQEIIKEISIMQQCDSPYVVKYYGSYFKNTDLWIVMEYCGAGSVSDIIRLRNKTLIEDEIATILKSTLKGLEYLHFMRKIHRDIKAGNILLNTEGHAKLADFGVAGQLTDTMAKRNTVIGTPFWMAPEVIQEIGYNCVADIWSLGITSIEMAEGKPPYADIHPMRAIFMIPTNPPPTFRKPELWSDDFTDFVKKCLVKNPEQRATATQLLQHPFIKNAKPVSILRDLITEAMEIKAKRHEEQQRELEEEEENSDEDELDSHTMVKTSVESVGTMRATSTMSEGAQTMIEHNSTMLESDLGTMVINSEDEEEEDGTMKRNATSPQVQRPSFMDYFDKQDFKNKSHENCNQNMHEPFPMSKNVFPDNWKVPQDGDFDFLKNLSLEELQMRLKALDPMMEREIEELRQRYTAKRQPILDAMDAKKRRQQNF
The note with it: at 0.1 µM.

The target in assay [19] is T5, Serine/threonine-protein kinase 3 (Homo sapiens). The note with it: at 1 µM.
Assay [20] has as its target Serine/threonine-protein kinase 26 (Homo sapiens) (UniProt Q9P289). The note with it: at 0.1 µM.

Chain of Aurora kinase B (Homo sapiens) (Q96GD4 whole entry): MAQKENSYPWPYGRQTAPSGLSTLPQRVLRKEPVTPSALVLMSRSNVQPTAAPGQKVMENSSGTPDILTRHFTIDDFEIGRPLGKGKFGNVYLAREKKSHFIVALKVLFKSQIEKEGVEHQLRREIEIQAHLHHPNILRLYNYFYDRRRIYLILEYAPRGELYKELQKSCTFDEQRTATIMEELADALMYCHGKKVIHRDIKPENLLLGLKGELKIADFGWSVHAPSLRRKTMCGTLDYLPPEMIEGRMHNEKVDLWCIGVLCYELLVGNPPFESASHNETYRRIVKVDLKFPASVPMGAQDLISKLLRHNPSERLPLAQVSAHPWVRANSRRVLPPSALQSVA
Chain of Serine/threonine-protein kinase 26 (Homo sapiens) (Q9P289 2-416 limits assumed): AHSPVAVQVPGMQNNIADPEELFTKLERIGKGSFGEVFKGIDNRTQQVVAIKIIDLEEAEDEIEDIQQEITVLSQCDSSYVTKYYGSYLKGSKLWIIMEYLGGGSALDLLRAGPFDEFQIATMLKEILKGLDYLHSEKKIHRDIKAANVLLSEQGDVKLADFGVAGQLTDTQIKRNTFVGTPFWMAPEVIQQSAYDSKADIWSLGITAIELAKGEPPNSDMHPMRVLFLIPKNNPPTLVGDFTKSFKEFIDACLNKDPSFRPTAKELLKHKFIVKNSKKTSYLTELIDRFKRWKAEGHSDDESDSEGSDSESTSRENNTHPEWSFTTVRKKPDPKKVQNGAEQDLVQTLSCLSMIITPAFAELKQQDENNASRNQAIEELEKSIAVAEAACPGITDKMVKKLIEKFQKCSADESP
Chain of Serine/threonine-protein kinase 10 (Homo sapiens) (O94804 whole entry, looked up): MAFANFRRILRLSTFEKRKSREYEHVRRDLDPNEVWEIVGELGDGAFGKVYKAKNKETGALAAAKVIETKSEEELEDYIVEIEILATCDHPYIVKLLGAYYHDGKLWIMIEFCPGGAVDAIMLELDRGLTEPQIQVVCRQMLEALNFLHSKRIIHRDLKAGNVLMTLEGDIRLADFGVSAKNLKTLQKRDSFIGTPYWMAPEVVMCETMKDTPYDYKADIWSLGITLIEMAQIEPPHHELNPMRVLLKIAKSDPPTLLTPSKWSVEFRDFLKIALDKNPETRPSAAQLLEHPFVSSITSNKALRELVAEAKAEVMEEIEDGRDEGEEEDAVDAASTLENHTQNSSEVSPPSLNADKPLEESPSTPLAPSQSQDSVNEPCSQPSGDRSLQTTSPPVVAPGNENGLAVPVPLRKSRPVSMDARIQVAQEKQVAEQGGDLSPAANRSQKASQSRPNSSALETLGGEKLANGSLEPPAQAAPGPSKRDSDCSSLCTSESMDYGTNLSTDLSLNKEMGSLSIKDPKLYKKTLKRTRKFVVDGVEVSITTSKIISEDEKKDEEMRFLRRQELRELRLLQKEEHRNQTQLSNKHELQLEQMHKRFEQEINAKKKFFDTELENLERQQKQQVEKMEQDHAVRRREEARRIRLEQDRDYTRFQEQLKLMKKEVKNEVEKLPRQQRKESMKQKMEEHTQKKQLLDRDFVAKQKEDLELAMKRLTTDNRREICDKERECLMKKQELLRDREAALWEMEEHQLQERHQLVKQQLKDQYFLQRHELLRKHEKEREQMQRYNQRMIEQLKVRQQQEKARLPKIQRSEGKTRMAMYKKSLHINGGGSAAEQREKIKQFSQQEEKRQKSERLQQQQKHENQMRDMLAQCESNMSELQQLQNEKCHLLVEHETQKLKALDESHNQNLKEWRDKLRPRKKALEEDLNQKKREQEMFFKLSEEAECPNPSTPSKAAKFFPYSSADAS
Chain of Misshapen-like kinase 1 (Homo sapiens) (Q8N4C8 whole entry, looked up): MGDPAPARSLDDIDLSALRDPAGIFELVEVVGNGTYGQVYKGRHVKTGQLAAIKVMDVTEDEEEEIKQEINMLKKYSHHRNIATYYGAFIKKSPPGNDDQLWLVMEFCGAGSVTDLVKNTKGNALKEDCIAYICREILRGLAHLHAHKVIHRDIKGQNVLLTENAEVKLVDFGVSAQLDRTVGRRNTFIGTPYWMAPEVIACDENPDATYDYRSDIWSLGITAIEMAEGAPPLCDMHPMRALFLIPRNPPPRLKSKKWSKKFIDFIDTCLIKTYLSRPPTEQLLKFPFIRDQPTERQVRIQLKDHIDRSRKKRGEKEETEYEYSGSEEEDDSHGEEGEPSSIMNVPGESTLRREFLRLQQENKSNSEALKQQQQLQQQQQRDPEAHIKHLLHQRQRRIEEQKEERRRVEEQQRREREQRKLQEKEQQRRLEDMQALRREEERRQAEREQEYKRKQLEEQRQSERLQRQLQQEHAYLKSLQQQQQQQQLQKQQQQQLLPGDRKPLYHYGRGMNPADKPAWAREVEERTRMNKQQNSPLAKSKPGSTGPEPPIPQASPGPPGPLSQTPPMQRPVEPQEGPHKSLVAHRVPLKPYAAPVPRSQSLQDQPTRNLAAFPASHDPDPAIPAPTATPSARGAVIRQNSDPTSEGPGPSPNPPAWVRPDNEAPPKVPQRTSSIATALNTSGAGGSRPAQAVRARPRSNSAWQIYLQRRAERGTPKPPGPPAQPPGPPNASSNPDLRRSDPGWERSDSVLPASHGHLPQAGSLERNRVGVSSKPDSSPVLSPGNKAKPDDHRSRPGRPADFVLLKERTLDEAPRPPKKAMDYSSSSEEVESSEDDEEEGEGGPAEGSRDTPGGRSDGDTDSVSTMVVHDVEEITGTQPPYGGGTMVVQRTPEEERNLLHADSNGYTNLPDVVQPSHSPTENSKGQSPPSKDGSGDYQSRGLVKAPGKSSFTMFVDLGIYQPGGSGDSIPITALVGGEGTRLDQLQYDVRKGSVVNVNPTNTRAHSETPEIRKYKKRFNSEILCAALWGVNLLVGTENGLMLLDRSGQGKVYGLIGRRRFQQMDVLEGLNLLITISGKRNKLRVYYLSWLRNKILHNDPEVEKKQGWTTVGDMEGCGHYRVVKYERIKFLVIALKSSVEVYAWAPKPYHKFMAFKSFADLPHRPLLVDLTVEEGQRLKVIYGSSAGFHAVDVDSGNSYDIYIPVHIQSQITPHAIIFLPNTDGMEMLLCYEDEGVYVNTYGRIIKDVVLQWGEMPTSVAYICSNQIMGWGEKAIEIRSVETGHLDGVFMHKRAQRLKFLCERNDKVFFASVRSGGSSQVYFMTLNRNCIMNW
Chain of Mitogen-activated protein kinase kinase kinase kinase 4 (Homo sapiens) (O95819 2-1239 limits assumed): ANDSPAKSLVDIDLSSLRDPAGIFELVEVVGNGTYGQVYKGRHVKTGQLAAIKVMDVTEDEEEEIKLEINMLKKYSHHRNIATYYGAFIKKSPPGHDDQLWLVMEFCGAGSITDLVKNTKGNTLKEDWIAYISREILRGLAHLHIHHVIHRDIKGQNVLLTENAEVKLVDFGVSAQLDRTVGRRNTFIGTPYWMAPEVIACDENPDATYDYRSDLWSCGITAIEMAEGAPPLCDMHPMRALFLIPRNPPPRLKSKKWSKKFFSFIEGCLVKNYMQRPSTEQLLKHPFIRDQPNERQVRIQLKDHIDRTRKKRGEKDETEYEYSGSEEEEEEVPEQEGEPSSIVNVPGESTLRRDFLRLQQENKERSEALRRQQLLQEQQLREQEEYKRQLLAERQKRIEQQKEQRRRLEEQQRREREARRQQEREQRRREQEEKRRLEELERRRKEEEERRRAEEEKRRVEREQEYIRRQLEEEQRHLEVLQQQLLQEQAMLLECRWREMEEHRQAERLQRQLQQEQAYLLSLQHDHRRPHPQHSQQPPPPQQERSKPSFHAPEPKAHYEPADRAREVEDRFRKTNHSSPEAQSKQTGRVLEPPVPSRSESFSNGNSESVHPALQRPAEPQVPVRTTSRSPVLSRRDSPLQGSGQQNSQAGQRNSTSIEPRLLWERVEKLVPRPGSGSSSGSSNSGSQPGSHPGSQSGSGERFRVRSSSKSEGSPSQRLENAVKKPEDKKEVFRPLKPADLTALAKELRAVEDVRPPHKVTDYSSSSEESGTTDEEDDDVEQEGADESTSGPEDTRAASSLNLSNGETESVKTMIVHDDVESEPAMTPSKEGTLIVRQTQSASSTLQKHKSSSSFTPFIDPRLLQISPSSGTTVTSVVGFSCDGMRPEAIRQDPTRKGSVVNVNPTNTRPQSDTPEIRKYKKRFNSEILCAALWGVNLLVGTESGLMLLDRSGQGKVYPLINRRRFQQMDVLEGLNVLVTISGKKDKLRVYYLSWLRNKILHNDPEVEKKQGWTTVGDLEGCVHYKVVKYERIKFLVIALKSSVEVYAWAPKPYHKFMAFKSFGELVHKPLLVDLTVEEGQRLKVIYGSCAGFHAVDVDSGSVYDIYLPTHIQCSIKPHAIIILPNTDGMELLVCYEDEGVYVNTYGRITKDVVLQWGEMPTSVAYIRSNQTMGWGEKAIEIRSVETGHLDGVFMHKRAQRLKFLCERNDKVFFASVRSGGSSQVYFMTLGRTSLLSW
Chain of Dual specificity mitogen-activated protein kinase kinase 1 (Homo sapiens) (Q02750 whole entry): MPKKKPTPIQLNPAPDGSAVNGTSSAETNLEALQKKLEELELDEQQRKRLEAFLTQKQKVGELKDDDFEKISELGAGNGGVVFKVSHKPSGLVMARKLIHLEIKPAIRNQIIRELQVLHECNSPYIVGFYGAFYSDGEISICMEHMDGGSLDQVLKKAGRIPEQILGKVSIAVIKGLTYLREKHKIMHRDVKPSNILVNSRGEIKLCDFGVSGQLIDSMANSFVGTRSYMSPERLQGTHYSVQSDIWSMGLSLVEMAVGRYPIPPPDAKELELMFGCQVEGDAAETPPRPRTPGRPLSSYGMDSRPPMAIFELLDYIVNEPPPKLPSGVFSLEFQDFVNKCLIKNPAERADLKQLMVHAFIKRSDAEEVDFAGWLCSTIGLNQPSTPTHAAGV

For `Cc1ccc(NC(=O)c2ccnc(N3CCCC3)c2)cc1-c1ccc(C(=O)NCC2CC2)cc1`, the inhibition in [1] was 4.67%; in assay [2], 1.95%; in assay [3], 6.5%; in assay [4] it was -0.41%; in assay [5] it was 7.12%; in [6], 3.49%. Besides, the inhibition in assay [7] is 7.84%; in assay [8], 3.82%; in [9], 13.5%; in assay [10], 10%; in [11] it was 10.9%; in [12] it was 5.95%. Besides, the inhibition in assay [13] came out at 5.8%; in [14], 11.6%; in [15] it was 10.5%; in [16] it was 8.79%; in assay [17], 9.83%; in [18], 9.39%. In addition, the results for the inhibition in assay [19] and in assay [20] were 9.53% and 4.41%, respectively.
Turning to `Cc1cc(O)cc(C)c1/C=C/c1cncc(-c2nn[nH]n2)c1`, the inhibition in [1] was -0.41%; in assay [2], -2.87%; in assay [3] it was 1.12%; in assay [4], -3.31%; in assay [5], -0.15%; in assay [6] it was 5.3%. In addition, the inhibition in [7] is 39.7%; in assay [8], 1.25%; in [9] it was 5.33%; in assay [10] it was 8.4%; in assay [11], 25.3%; in [12], 6.51%. Also, the inhibition came out at 5.24% in assay [13]; 9.23% in assay [14]; 21.7% in assay [15]; 3.48% in assay [16]; 9.22% in assay [17]; 4.45% in assay [18]. The inhibition in assay [19] is 10.7%; in assay [20] it was -1.84%.
On to `COC(=O)Nc1nc2cc(Oc3cccc(NC(=O)Nc4cc(C(F)(F)F)ccc4F)c3)ccc2[nH]1`, for which the inhibition in assay [1] is 1.22%; in assay [2], -1.59%; in assay [3] it was -0.29%; in [4], 0.03%; in [5], 4.29%; in [6], 4.04%. The inhibition stood at 12.5% in [7]; 1.34% in assay [8]; 3.06% in assay [9]; 3.21% in assay [10]; 4.32% in [11]; 0.59% in [12]. For the same compound, the inhibition is 0.38% in assay [13]; 1.15% in assay [14]; 3.21% in assay [15]; -1.6% in assay [16]; 0.24% in assay [17]; -1.24% in assay [18]. For the same compound, the inhibition in assay [19] was found to be 0.17%; in assay [20], 0.73%.
As to `Nc1nc(-c2ccccn2)c(-c2ccc3ncccc3n2)s1`, the inhibition was 9.43% in assay [1]; 1.61% in assay [2]; 8.29% in [3]; 2.42% in assay [4]; 2.91% in assay [6]; 5.82% in assay [7]. Besides, the inhibition in assay [8] was 0.08%; in assay [9] it was 2.92%; in assay [10] it was 5.35%; in assay [11] it was 9.69%; in [12], 2.95%; in [13], 2.78%. The inhibition turned out to be 5.37% in assay [14]; 7.86% in assay [15]; 5.62% in assay [16]; 6.85% in [17]; 5.79% in assay [18]; 6.4% in assay [19]. In addition, in [20], the inhibition was -2.14%.
`CS(=O)(=O)CCN(CC#N)Cc1ccc(-c2ccc3ncnc(Nc4ccc(OCc5cccc(F)c5)c(Cl)c4)c3c2)o1`: the inhibition in assay [1] was -0.17%; in assay [2], -3.61%; in [3], 0.96%; in [4], -4.78%; in assay [5], 1.4%; in [6], 3.25%. Further, the inhibition in assay [7] was 7.32%; in [8] it was -0.14%; in assay [9], -0.7%; in [10], 3.8%; in [11], 5%; in assay [12], 2.47%. For the same compound, the inhibition turned out to be 0.44% in assay [13]; 3.04% in [14]; 3.9% in [15]; 0.41% in assay [16]; 0.1% in [17]; 0.67% in [18]. Further, the inhibition in assay [19] is 1.66%; in assay [20], -1.31%.
`CC1=C(C(=O)Nc2ccc3[nH]ncc3c2)C(c2ccc(Cl)c(Cl)c2)CC(=O)N1` (centres undefined): the inhibition amounted to 70.2% in assay [1]; 1.32% in assay [2]; 19.5% in assay [3]; 3.19% in assay [4]; 28.2% in [5]; 3.78% in [6]. In addition, the inhibition in assay [7] was 5.17%; in [8], -1.16%; in assay [9], 1.61%; in assay [10] it was 2.18%; in assay [11] it was 3.96%; in [12] it was 4.74%. Besides, the inhibition was 30.5% in assay [13]; 1.68% in assay [14]; 1.98% in assay [15]; 1.25% in [16]; 4.28% in [17]; 1.27% in [18]. Also, the values for the inhibition in assay [19] and in [20] were 2.63% and -1.2%, respectively.
Regarding `COc1cc2c(cc1Nc1nc(N3CCc4ccccc43)c3cc[nH]c3n1)N(C(=O)CN(C)C)CC2`, the inhibition in assay [1] was found to be 2.61%; in [2], 0.77%; in assay [3] it was 3.08%; in assay [4] it was 0.6%; in [5] it was 8.2%; in assay [6], 1.91%. The inhibition in assay [7] was 1.24%; in assay [8], 0.88%; in [9], 3.15%; in assay [10], 1.37%; in assay [11], 2.27%; in assay [12], 1.49%. In addition, the inhibition is 2.14% in assay [13]; 3.79% in [14]; -0.01% in assay [15]; 5.66% in [16]; 6.86% in [17]; 6.28% in assay [18]. Besides, the inhibition in [19] is 5.22%; in assay [20] it was -0.61%.

Usually inhibition stands for the change of the read-out against control, counted positive when it falls.
